Measured values: PubChem BioAssay AID1233 (SRMLSC, 2008)
Potency and affinity values are given separately. The source made the active and inactive calls.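 Rule for the calls: active = a dose-response curve fit returns a half-maximal inhibitory concentration, extrapolated values included; inactive = the fit returns no such concentration.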

target: HMG-CoA reductase [Enterococcus faecalis] (UniProt Q9FD70); assay: inhibitors of E. faecalis class II HMGR, confirmation, biochemical, Enterococcus faecalis (AID 1233); conditions: purified E. faecalis HMGR, NADPH absorbance 340 nm kinetics; series mostly up to 100 µM

Which outcome does the source give for `CCN(CC)Cc1c(C(=O)N2CCc3ccccc3C2)nc2ccc(Cl)cn12` here?
Its outcome is “inactive”.

How did the outcome turn out when `CCCCCC/C(C)=C1/SC(=S)NC1=O` was run?
The outcome was “inactive”.

`CN(Cc1ccccc1)c1nc(N)nc(Cl)c1C=O` was tested. Which outcome did it give?
Its outcome is “inactive”.

Which outcome does the source give for `O=C(Nc1cccc(S(=O)(=O)N2CCCCCC2)c1)c1ccc2ccccc2n1` here?
The outcome was “inactive”.

For `COc1cc(Cn2c(=O)oc3ccc(C)cc32)ccc1OC(C)C`, which outcome is on record?
Its outcome is “inactive”.

Which outcome does the source give for `NC(=O)c1ccc2nc(NC(=O)c3ccc(N)cc3)sc2c1` here?
Its outcome is “inactive”.

Which outcome does the source give for `O=C(CCS(=O)(=O)c1cccc2nonc12)Nc1cccc2c1CCCC2` here?
Its outcome is “inactive”.

With `CC[n+]1c(C)n(-c2ccccc2)c2ccc(C(=O)OC)cc21` as the compound, how does the outcome read?
The outcome was “inactive”.

With `CCOC(=O)c1sc(NC(=O)CSc2n[nH]c(CC)n2)nc1C` as the compound, how does the outcome read?
Its outcome is “inactive”.

Which outcome does the source give for `CC1CN(Cc2cnc(Cl)s2)CC(C)O1` (stereo not drawn) here?
The outcome was “inactive”.

How did the outcome turn out when `Nc1ccc(C(=O)Nc2ccc(OC(F)(F)C(F)F)c(NC(=O)c3ccc(N)cc3)c2)cc1` was run?
The outcome was “inactive”.

Which outcome does the source give for `N#CCCCn1c(=O)oc2ccccc21` here?
Its outcome is “inactive”.

Which outcome does the source give for `Brc1ccc(/C=N/Nc2ncnc3c2cnn3Cc2ccccc2)cc1` here?
The outcome was “inactive”.

For `CCOC(=O)c1sc(NC(=O)CSc2nccc(C)n2)nc1C`, which outcome is on record?
Its outcome is “inactive”.

How did the outcome turn out when `COc1ccc(C(=O)C(C)OC(=O)c2cccc(S(=O)(=O)Nc3cc(Cl)c(OC)cc3OC)c2)cc1` (stereo not drawn) was run?
Its outcome is “inactive”.

With `Cc1cc(C(=O)NN=C2CCCCC2)c2ccccc2n1` as the compound, how does the outcome read?
The outcome was “inactive”.

Which outcome does the source give for `Cc1cc(C)nc(N(C#N)CC(=O)N2CCC(C(N)=O)CC2)n1` here?
Its outcome is “inactive”.

How did the outcome turn out when `CN(C)C(CNC(=O)CCOc1ccccc1)c1ccco1` (stereo not drawn) was run?
Its outcome is “inactive”.

With `Cc1ccc(-c2nc3cccnc3s2)cc1NS(=O)(=O)c1ccc2c(c1)CCCC2` as the compound, how does the outcome read?
Its outcome is “inactive”.

Which outcome does the source give for `Cc1ccc(C2C(C(=O)c3ccco3)=C(O)C(=O)N2c2nnc(C)s2)cc1` (stereo not drawn) here?
Its outcome is “inactive”.

With `Cc1c(NC(=O)CN2C(=O)c3ccccc3S2(=O)=O)c(=O)n(-c2ccccc2)n1C` as the compound, how does the outcome read?
Its outcome is “inactive”.

With `CN(C)S(=O)(=O)c1ccc(NC(=O)N2CCOCC2)cc1` as the compound, how does the outcome read?
The outcome was “inactive”.

With `CCCSc1nnc2n(N)c(=O)c3ccccc3n12` as the compound, how does the outcome read?
The outcome was “inactive”.

How did the outcome turn out when `O=C(Nc1ccc(Oc2ccccc2)cc1)c1ccc(Cn2c(=O)[nH]c3ccsc3c2=O)cc1` was run?
Its outcome is “inactive”.

With `COc1cc(S(=O)(=O)N2CCC(c3nc4ccccc4s3)CC2)ccc1S(=O)(=O)NC1CCCC1` as the compound, how does the outcome read?
The outcome was “inactive”.

`Cc1cc(C(=O)N[C@H](c2ccccc2)[C@@]2(C)C[C@@H]2[C@@H](C)C(=O)Nc2ccc3ccccc3c2)no1` was tested. Which outcome did it give?
The outcome was “inactive”.

With `COc1ccc(NC(=O)c2ccc3c(c2)n(C)c(=O)n3C)cc1` as the compound, how does the outcome read?
The outcome was “inactive”.

`CC(C)OCCCNC(=O)Nc1cccc2ccccc12` was tested. Which outcome did it give?
The outcome was “inactive”.

For `Cc1cc(C(=O)N/N=C2\CCCC(=O)C2)c(C)n1-c1ccccc1`, which outcome is on record?
The outcome was “inactive”.

With `CCCCCCNC(=O)C(=O)NCCc1ccc(Cl)cc1` as the compound, how does the outcome read?
The outcome was “inactive”.

Which outcome does the source give for `CCc1cccc2c(C#N)cn(CCOc3ccccc3OC)c12` here?
The outcome was “inactive”.

Which outcome does the source give for `O=C(c1cc([N+](=O)[O-])ccc1N1CCCCC1)N1CCc2ccccc21` here?
Its outcome is “inactive”.

For `O=[N+]([O-])c1ccc(Cl)c(-c2ccc(/C=N/c3c(-c4ccco4)nc4ccccn34)o2)c1`, which outcome is on record?
Its outcome is “inactive”.

With `COc1ccccc1C(=O)NCC(=O)NC1CCCc2ccccc21` (stereo not drawn) as the compound, how does the outcome read?
The outcome was “inactive”.

How did the outcome turn out when `COc1cccc(-c2nnc3sc(-c4cccs4)nn23)c1` was run?
Its outcome is “inactive”.

Which outcome does the source give for `COc1ccc2c(c1)c(=O)c(C(=O)c1ccccc1)cn2Cc1ccc(C)cc1` here?
Its outcome is “inactive”.

For `CCOC(=O)/C(C#N)=C1/C(=O)N(Cc2ccccc2)c2ccccc21`, which outcome is on record?
Its outcome is “inactive”.

Which outcome does the source give for `Cc1c(Br)c([N+](=O)[O-])nn1C(C)C(=O)Nc1ccc2c(c1)OCO2` (stereo not drawn) here?
Its outcome is “inactive”.
